Sampled rows, rich in hits. Any-hit rate of the full collection: about 1.7%.
PTHR1 agonist: agonists of human PTHR1 parathyroid hormone receptor; HEK293 GP2 PTHR1 cells, GloSensor cAMP luminescence, 1 h; Potency, µM (titrated, usually from 115 µM), actives largely listed as activators; hit rate 0.075% among 410,000; note: nearly all actives have a fitted effect of over 55% in size
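HEK-293-derived GP2 cells expressing PTHR1 and a GloSensor cAMP reporter, 3,000/well, plated overnight, given luciferin plus IBMX (each 0.5 mM as added) for 1 h at 37 °C, then compound for 1 h at 37 °C. Luminescence was read after 15 min at room temperature.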
GLP1R ag: GLP-1 receptor (human) agonism. P43220. HEK293 GLP-1R CRE-luciferase, luminescence, 4-6 h; cells express a hypersensitive GLP-1R form. Potency, µM (titrated, usually from 45.6 µM), hits mostly activators. hit rate 0.007% among 380,000. AID 624172
Target sequence (P43220 whole entry, looked up): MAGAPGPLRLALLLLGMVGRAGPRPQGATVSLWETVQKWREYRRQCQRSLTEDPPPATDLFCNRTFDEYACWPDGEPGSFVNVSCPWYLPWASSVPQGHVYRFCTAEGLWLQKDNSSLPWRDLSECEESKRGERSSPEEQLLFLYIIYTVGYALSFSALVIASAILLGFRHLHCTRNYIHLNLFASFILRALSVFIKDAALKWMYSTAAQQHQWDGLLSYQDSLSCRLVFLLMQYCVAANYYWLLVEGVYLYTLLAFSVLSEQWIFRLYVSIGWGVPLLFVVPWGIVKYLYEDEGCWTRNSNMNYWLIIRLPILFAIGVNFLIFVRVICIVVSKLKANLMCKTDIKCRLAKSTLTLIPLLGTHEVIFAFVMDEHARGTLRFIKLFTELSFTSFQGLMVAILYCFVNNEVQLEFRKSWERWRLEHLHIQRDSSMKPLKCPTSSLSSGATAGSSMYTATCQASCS
HEK293 tox: cytotoxicity in counter-screen for GLP-1R inverse agonists; AID 624418; hit rate 0.13% among 410,000; Potency, µM (series often up to 38.3 µM), hits mostly inhibitors; HEK293 cAMP-luciferase reporter cells, luminescence, 24 h;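 note: loss of luciferase light is scored as toxicity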
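A 23 nL compound transfer followed 12 hours of cell culture at 37 deg C; exposure then lasted 24 hr. Luciferase assay detection reagent was dispensed and plates read for luminescence after a 12 min room-temperature wait.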
GLP1R inv ag: inverse agonists of human GLP-1 receptor; hit rate 1.6% among 410,000; Potency, µM (doses to about 38.3 µM), actives largely listed as inhibitors; HEK293 GLP-1R CRE-luciferase, luminescence, 24 h; GLP-1R form is constitutively active; P43220; AID 624417; note: nearly all actives have a fitted effect of over 55% in size
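Constitutively active GLP-1R drives a cAMP-responsive luciferase in stably transfected HEK293 cells; test compounds are added after overnight (12 h) attachment and left 24 hr, and signal loss in luminescence marks inhibition.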
Of the large screens only hits and unclear results are named; the others gave an inactive call. Calls come from the whole dose curve; as a rule, active = well fitted curve in the direction sought with a large enough effect; inconclusive = small, poorly fitted or top-dose-only effect, or another doubt; inactive = no such curve, though single readings can be large; an effect the other way counts as inactive or inconclusive.

Cc1cc(C)cc(NC(=O)Nc2ccc(-n3ccc(C(F)(F)F)n3)cc2)c1	HEK293 tox inconclusive, GLP1R inv ag 2.24µM
Cc1ccc(SCCCCN2CCOCC2)cc1	none
COc1ccc(S(=O)(=O)c2c(Nc3ccccc3F)sc(C(=O)c3cccc(OC)c3)c2N)cc1	GLP1R inv ag inconclusive (no result: GLP1R ag)
CCc1nc(N2CCN(C(=S)NCCCOC)CC2)c2c3c(sc2n1)CCCC3	HEK293 tox inconclusive, GLP1R inv ag 11µM
CC(C)=CCC/C(C)=C\CC/C(C)=C\CC/C=C(\C)CC/C=C(\C)CCC=C(C)C	none (no result: PTHR1 agonist, HEK293 tox, GLP1R inv ag)
CCCC(=O)N(CCN(Cc1ccccc1)C(=O)CCC)Cc1ccccc1	GLP1R inv ag 13µM
O=c1c(-c2cc3ccccc3[nH]2)nc2ccccc2n1C(CCc1ccccc1)c1nc2ccccc2[nH]1 (configuration not stated)	GLP1R inv ag 3.2µM (no result: GLP1R ag)
COc1ccc(-n2nc3cc(C)c(NC(=O)COc4cccc(C)c4)cc3n2)cc1	none (no result: GLP1R ag)
CN(C)c1ccc(N=Nc2ccc(C(=O)O)cc2)cc1	HEK293 tox inconclusive, GLP1R inv ag 2.5µM
Cc1ccc(N(C(=O)Cn2nnc(-c3ccc(F)cc3)n2)C(C(=O)NC(C)(C)C)c2ccncc2)cc1 (configuration not stated)	PTHR1 agonist 45µM, GLP1R inv ag inconclusive
O=C(Cc1ccc(S(=O)(=O)N2CCCCC2)cc1)NCc1ccc(Cl)cc1	GLP1R inv ag 7.1µM
COCCNC(=S)N/N=C(\C)c1cc2ccccc2o1	HEK293 tox 7.9µM, GLP1R inv ag inconclusive
Cc1c(C=O)c2ccccc2n1CCOc1ccccc1F	GLP1R inv ag inconclusive
Cc1ccccc1Cn1c(CN2CCC(C(=O)NCc3cccnc3)CC2)cc2ccccc21	GLP1R inv ag inconclusive (no result: GLP1R ag)
O=C(NC1CCN(Cc2ccccc2)CC1)c1cccc(S(=O)(=O)Nc2ccc(Br)cc2)c1	GLP1R inv ag inconclusive
Cc1cccc(-n2ncc3c(Nc4c(C)cc(C)cc4C)ncnc32)c1	PTHR1 agonist inconclusive, GLP1R inv ag 5.6µM (no result: GLP1R ag)
CC(C)CC1NC(=O)N(CC(=O)N2c3ccccc3NC(=O)C2(C)C)C1=O (configuration not stated)	none
Cc1ccc(C)c(S(=O)(=O)c2nnn3c2nc(NC2CCCCC2)c2sccc23)c1	GLP1R inv ag inconclusive (no result: GLP1R ag)
COc1ccc(Cl)cc1NC(=O)CN(C)C(=O)c1cc2c(F)cccc2s1	GLP1R inv ag inconclusive
CCCCN(CC)CCCNC(=O)Nc1sc2nc3n(c(=O)c2c1C)CCC(C)CC3 (configuration not stated)	GLP1R inv ag 10µM (no result: GLP1R ag)
O=C(CN(Cc1ccco1)S(=O)(=O)c1ccccc1)N/N=C/c1cccc(O)c1	GLP1R inv ag inconclusive
CCN(Cc1ccccc1)C(=O)Cn1cc(S(=O)(=O)NC)c(S(=O)(=O)NC)c1	none
CCc1ccccc1Nc1ncnc2c1cnn2-c1ccc(Cl)cc1	GLP1R inv ag inconclusive (no result: GLP1R ag)
Cc1ccc(C)c(N2CCN(C(=O)CCCN3C(=S)NC(C)(C)CC3C)CC2)c1 (configuration not stated)	HEK293 tox inconclusive, GLP1R inv ag 11µM
COc1ccc(S(=O)(=O)N2CCCCCC2)cc1C(=O)N(C)CC(=O)Nc1ccc(Cl)c(Cl)c1	GLP1R inv ag 10µM
Cc1ccc(N2C(=O)c3ccccc3C2Nc2ccccc2)nc1 (configuration not stated)	GLP1R inv ag inconclusive
CCCC(CCC)C(=O)Nc1ccc2c(c1)N(C(=O)CN1CCN(C)CC1)c1ccccc1CC2	HEK293 tox inconclusive, GLP1R inv ag 7.9µM
OCCN1CCN(CCC=C2c3ccccc3Sc3ccc(Cl)cc32)CC1	none (no result: PTHR1 agonist, HEK293 tox, GLP1R inv ag)
c1ccc(C[C@H]2CNCCN2CCc2cccc3ccccc23)cc1	GLP1R inv ag 11µM
CC[C@@H]1C(c2ccccc2)=NN(c2ccc(Br)cc2)[C@H]1C(=O)N1CCOC1=O	GLP1R inv ag inconclusive
CC(C)(C)OC(=O)N(CCc1ccccc1)Cc1ccc(OCc2cccc(NC(=O)C3CCC3)c2)cc1	GLP1R inv ag inconclusive
COc1cc(/C=C2/C(=O)c3cccc([N+](=O)[O-])c3C2=O)c(Br)cc1O	HEK293 tox inconclusive, GLP1R inv ag 10µM
CC(C)N(C(=O)CSc1nc2ccccc2n1Cc1ccccc1)C(C)C	GLP1R inv ag inconclusive
Cc1cc(C)cc(NC(=S)N2CCN(c3ncc(C(F)(F)F)cc3Cl)CC2)c1	none
COc1c(C)cc(NS(=O)(=O)c2ccc3c(c2)OCCO3)cc1C	GLP1R inv ag inconclusive (no result: GLP1R ag)
O=C1CC(SC(=Nc2ccccc2)Nc2ccccc2)C(=O)N1c1cccc(Cl)c1 (configuration not stated)	HEK293 tox inconclusive, GLP1R inv ag 5.01µM
O=C1CCCc2ccccc2N1Cc1ccc(Cl)cc1Cl	GLP1R inv ag 11.2µM
OC(COC(c1ccccc1)c1ccccc1)CN1CCc2ccccc2C1 (configuration not stated)	GLP1R ag inconclusive, GLP1R inv ag 10µM
CC(C)(C)NC(=O)[C@H]1CC[C@H]2[C@@H]3CC=C4C=C(C(=O)O)CC[C@@]4(C)[C@H]3CC[C@]12C	none (no result: PTHR1 agonist, HEK293 tox, GLP1R inv ag)
CCCCCCCCCCCCCCCC(=O)OC[C@@H](NC(=O)C(Cl)Cl)[C@H](O)c1ccc([N+](=O)[O-])cc1	none (no result: PTHR1 agonist, HEK293 tox, GLP1R inv ag)
Cc1ccccc1C(=O)N1CCN(c2ccc(NC(=O)CSc3ccc(Cl)cc3)cc2)CC1	GLP1R inv ag 7.08µM
OC(c1cccc(OCc2ccccc2)c1)c1nnc(-c2ccccc2)o1 (configuration not stated)	GLP1R inv ag 10µM
C=C(C)CNC(=S)N/N=C(\C)c1ccc(OC)cc1	HEK293 tox inconclusive, GLP1R inv ag 5.6µM
Cc1ccc(NS(=O)(=O)c2cccc(C(=O)NC3CCN(Cc4ccccc4)CC3)c2)c(C)c1	HEK293 tox 11µM, GLP1R inv ag inconclusive
Cc1occc1-c1nnc(SCC(=O)Nc2ccccc2-c2ccccc2)n1C	none
Fc1ccc(C(c2nnnn2CCc2ccccc2)N2CCCc3ccccc32)cc1 (configuration not stated)	GLP1R inv ag 2.8µM
COC(=O)c1cc(O)cc(OC)c1C(=O)c1c(O)cc(C)cc1O	none
Cc1ccc(-n2ncc3c(Nc4ccc(Oc5ccccc5)cc4)ncnc32)c(C)c1	GLP1R inv ag 10µM (no result: GLP1R ag)
CCCCc1c(C)nn(-c2nnc3c4ccccc4n(CC)c3n2)c1C	HEK293 tox 10µM, GLP1R inv ag 10µM
COCC(C)Nc1ncnc2c1cnn2-c1ccc(C)c(C)c1 (configuration not stated)	GLP1R inv ag inconclusive (no result: GLP1R ag)
COc1ccc(Br)cc1CNCc1c(C(=O)O)c(C)n(Cc2ccccc2C)c1C	none (no result: GLP1R ag)
CCOc1ccc(-c2nnc(SCC(=O)Nc3cccc(OC)c3)nc2-c2ccc(OCC)cc2)cc1	PTHR1 agonist inconclusive (no result: GLP1R ag)
